Reference: PubChem BioAssay (NCATS)
“And” between values parts separate entries of the source, which are not always exact repeats. Equal values may be shown once. Inconclusive results are not listed. More than one record can exist for a structure, and the calls need not agree. The source made the active and inactive calls. Unless noted, the call rests on the fitted dose curve; in most records, active means well fitted curve in the direction sought with a large enough effect; inconclusive means small, poorly fitted or top-dose-only effect, or another doubt; inactive means no such curve, though single readings can be large; an effect the other way counts as inactive or inconclusive.

Experiments:
[1] = biological target: Cytochrome P450 1A2 (Homo sapiens) (UniProt P05177); test: p450-cyp1a2 (AID 410; calls by dose curve)
Method in brief: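 Human CYP1A2 (20nM) demethylated Luciferin-ME at its Km (100uM) in 100mM KPO4. After 10 min compound preincubation, NADPH regeneration ran the reaction 60 min at room temperature. Luciferin was read by luminescence, normalized to 57 uM furafylline.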

[2] = biological target: Glucocorticoid receptor (Homo sapiens) (UniProt P04150); test: GR-GFP Redistribution (AID 450;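 active means compounds whose dose series gives a full or clear partial fitted curve of increased nuclear translocation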; further: potency means the concentration at half of the fitted maximal effect); conditions: U2OS GR-GFP nuclear translocation, laser cytometry, 2 h
[3] = biological target: Glucocorticoid receptor (Homo sapiens) (UniProt P04150); test: GR-EFC Redistribution (AID 451; calls by dose curve; further: potency means the concentration at half of the fitted maximal effect); conditions: CHO-K1 GR-EFC translocation, beta-gal luminescence, 2 h
Method in brief: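 Translocation of GR-ED fusion to nuclear EA restores b-gal, read by luminescence after 1 h room-temperature detection. Engineered CHO-K1 biosensor cells, 1,000/well, exposed 2 h at 37 C to titrations up to 46 uM final.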

[4] = biological target: Mitogen-activated protein kinase 10 (Mus musculus) (UniProt Q61831); test: JNK3 AlphaScreen Assay (AID 530; active means well fitted curve in either direction with a large enough effect, not every such curve was filed as active;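 further: kinase came from lysate of stimulated human HepG2 cells; signal reports phosphorylation of biotinylated GST-cJun 1-79 at Ser73 with 10 µM ATP; series mostly up to about 57 µM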)
Method in brief: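 Room-temperature AlphaScreen kinase assay; pre-activated HepG2 lysate as JNK3 source, biotin-GST-cJun(1-79) substrate, 10 uM ATP, compound 15 min preincubation.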

[5] = biological target: 3',5'-cyclic-AMP phosphodiesterase 4B (Homo sapiens) (UniProt Q07343); test: qHTS Assay for Inhibitors of PDE-IV (AID 607; active means well fitted activation curve with a large enough effect in the main read-out, with a control signal flat, not every such curve was filed as active)
Method in brief: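 HEK293 ACTOne cells with CNG channel (1000/well), endogenous PDE4; membrane potential dye, compounds up to 22.9 uM final. Fluorescence Ex 535/Em 590; RO 20-1724 (100 uM final) as reference.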

[6] = biological target: Guanine nucleotide-binding protein G(i) subunit alpha-1 (Homo sapiens) (UniProt P63096); test: qHTS Assay for Inhibitors of RGS12 GoLoco Motif Activity (Green Fluorophore) (AID 879);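 further: negative values mean loss of peptide binding seen as reduced polarization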
Method in brief: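 Fluorescence polarization assay: 50 nM Gαi1 with 10 nM FITC-labeled RGS12 GoLoco peptide in 10 mM Tris pH 7.5, 150 mM NaCl, 0.1 mM GDP, 0.05% NP40, 10 min at room temperature with compound.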

[7] = biological target: Cytochrome P450 3A4 (Homo sapiens) (UniProt P08684); test: qHTS Assay for Activators of Cytochrome P450 3A4 (AID 885); further: nearly all actives have a fitted effect of over 65% in size
Method in brief: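 Human CYP3A4 (20 nM) with Luciferin-PPXE at 25 uM (its KM) in 200 mM KPO4; 10 min compound preincubation, then NADPH regeneration and 60 min reaction at RT. Luciferin read by luminescence; normalized to 57 uM ketoconazole full inhibition.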

[8] = biological target: Cytochrome P450 2D6 (Homo sapiens) (UniProt P10635); test: qHTS Assay for Inhibitors and Substrates of Cytochrome P450 2D6 (AID 891); further: nearly all actives have a fitted effect of over 60% in size; further: potency means the concentration at half of the fitted maximal effect
Method in brief: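 Human CYP2D6 (5 nM) with 30 uM Luciferin-ME EGE (at Km) in 100 mM KPO4, compound preincubated 10 min, then NADPH regeneration system for 60 min at room temperature. Luciferin read by luminescence; normalized to 1.43 uM quinidine.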

[9] = biological target: Cytochrome P450 2C19 (Homo sapiens) (UniProt P33261); test: qHTS Assay for Inhibitors and Substrates of Cytochrome P450 2C19 (AID 899); further: nearly all actives have a fitted effect of over 60% in size; further: potency means the concentration at half of the fitted maximal effect
Method in brief: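 Reactions contain 5nM enzyme, 10uM Luciferin-H EGE (KM) and 50mM KPO4; compound preincubates 10 min at 37C, NADPH regeneration starts turnover for 60 min. Luminescence after detection reagent gives activity.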

[10] = qHTS Assay for Identification of Small Molecule Agonists for Thrombopoietin (TPO) Signaling Pathway (AID 917)
Method in brief: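 Luminescence from a Glycoprotein IIb promoter–driven luciferase reporter served as read-out in murine Ba/F3 cells carrying the human TPO receptor. Cells, deprived of IL-3 overnight, received compounds with 26 pM TPO and were incubated 24 hrs at 37 C.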

[11] = biological target: Pyruvate kinase (Leishmania mexicana) (UniProt Q27686); test: qHTS Validation Assay for Inhibitors of Leishmania Mexicana Pyruvate Kinase (AID 945)
Method in brief: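 The enzyme is a highly purified E451W mutant of LmPYK used at 0.2 nM. It converts 0.5 mM PEP and 0.1 mM ADP over 1 h at room temperature; product ATP is quantified by luciferase luminescence relative to DMSO controls.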

[12] = biological target: Pyruvate kinase PKM (Homo sapiens) (UniProt P14618); test: qHTS Assay for Activators of Human Muscle Pyruvate Kinase (AID 954; active means well fitted curve in the direction sought with a large enough effect, not every such curve was filed as active)
Method in brief: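 Purified human PKM2 (0.1 nM) with 0.5 mM PEP (Km) and 0.1 mM ADP in 50 mM imidazole pH 7.2, KCl, MgCl2, 1 h at room temperature; ATP formed read by coupled luciferase luminescence. Normalized to no-enzyme/110 uM thiadiazolimine inhibition; 0.3 nM enzyme column for activation.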

[13] = biological target: Alpha-galactosidase A (Homo sapiens) (UniProt P06280); test: Counterscreen for Glucocerebrosidase Inhibitors: qHTS Assay for Human alpha-Galactosidase at pH 4.5 (AID 992)
Method in brief: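 Human enzyme (2 nM) with 80 uM 4-methylumbelliferyl alpha-D-galactopyranoside in 50 mM citric acid, 0.005% Tween-20, pH 4.5, 20 min at room temperature. Compounds 0.7 nM–77 uM; fluorescence Ex 365/Em 440 after pH 10 stop; AC50 from Hill fits.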

[14] = biological target: alpha-glucosidase (Oryza sativa, rice) (UniProt Q653V4); test: Counterscreen for Glucocerebrosidase Inhibitors: qHTS Assay for Rice alpha-Glucosidase at pH 5.0 (AID 997)
Method in brief: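 Rice alpha-glucosidase (4 nM final) with 400 uM 4-methylumbelliferyl-alpha-D-glucopyranoside in citrate buffer pH 5.0, 20 min at room temperature, stopped at pH 10; fluorescence 365/440 nm, compounds 0.7 nM–77 uM, AC50 from Hill fits.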

[15] = Validation of Assay for Modulators of Lamin A Splicing (AID 1459; active means well fitted curve in the direction sought with a large enough effect in the signal ratio; the % refers to the signal ratio;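 further: cells exposed to compound for two days before reading; ratio rise marks activators and ratio drop marks inhibitors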)
Method in brief: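 HeLa S3 lamin A-EGFP/DsRed2 stable clone, 600 cells/well, Opti-MEM 2% FBS; compounds by pin tool; 48 hrs, 37 °C/5% CO2; Acumen 488 nm scan, objects 10-100 um; GFP/RFP intensity ratio.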

[16] = biological target: DNA repair nuclease/redox regulator APEX1 (Homo sapiens) (UniProt P27695); test: qHTS Validation Assay for Inhibitors of the Human Apurinic/apyrimidinic Endonuclease 1 (APE1) (AID 1705;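 further: TAMRA fluorescence gain over two minutes as APE1 cuts a quenched THF abasic duplex; series mostly up to about 57 µM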)
Method in brief: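 qHTS, 1536-well. APE1 + cpd 15 min RT → 50 nM TAMRA/BHQ-2 THF-abasic dsDNA substrate → kinetic fluorescence, 3 reads/60 s; delta(read3−read1) = reaction progress. No-enzyme buffer = negative control.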

[17] = Counterscreen for APE1 Inhibitors: Fluorescent Dye Displacement Validation Assay (AID 1707)
Method in brief: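 Thiazole Orange (250 nM) bound to 50 nM TAMRA-labelled dsDNA with tetrahydrofuran abasic site; displacement by DNA-binding compounds lowers fluorescence. Buffer 50 mM Tris-HCl pH 7.5, 50 mM NaCl, 2 mM MgCl2, 0.01% Tween-20; endpoint read at 480/540 nm.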

[18] = biological target: Endonuclease 4 (Escherichia coli (strain K12)) (UniProt P0A6C1); test: Counterscreen for APE1 Inhibitors: qHTS Validation Assay for Inhibitors of Endonuclease IV (AID 1708)
Method in brief: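 Enzymatic AP-site incision assay using a double-stranded THF substrate labelled with TAMRA and BHQ-2; released fluorescence signals activity. Enzyme 2 nM, substrate 50 nM, 15 min compound preincubation.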

[19] = qHTS for differential inhibitors of proliferation of Plasmodium falciparum line 7G8 (AID 1815);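 further: potency means the concentration at half of the fitted maximal effect; parasite growth measured after three days of incubation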
[20] = qHTS for differential inhibitors of proliferation of Plasmodium falciparum line Dd2 (AID 1882); conditions: Potency: Plasmodium falciparum Dd2 proliferation inhibition;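 further: series mostly up to about 29 µM; compound exposure of 72 h on infected erythrocytes; nearly all actives have a fitted effect of over 65% in size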
Method in brief: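 SYBR Green I DNA fluorescence read-out, ex 485/em 535 nm. Signals were normalized to 0.29 uM artemisinin and DMSO wells, then corrected using vehicle-only plates flanking each stack. Parasite growth ran 72 h in erythrocytes before lysis.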

[21] = qHTS for differential inhibitors of proliferation of Plasmodium falciparum line W2 (AID 1883); conditions: Potency: Plasmodium falciparum W2 proliferation inhibition;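 further: potency means the concentration at half of the fitted maximal effect; parasites grown with compound for 72 h before lysis and staining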
[22] = qHTS for differential inhibitors of proliferation of Plasmodium falciparum line HB3 (AID 1886); conditions: Potency: Plasmodium falciparum HB3 proliferation inhibition;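 further: parasites grown with compound for 72 h before SYBR Green readout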
[23] = biological target: ATP-dependent DNA helicase Q1 (Homo sapiens) (UniProt P46063); test: qHTS Validation Assay for Inhibitors of RecQ-Like Dna Helicase 1 (RECQ1) (AID 2353)
Method in brief: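 50 nM RECQ1T1 preincubated 15 min with compound in Tris pH 8.0 buffer with MgCl2, DTT, Tween-20 and 2.5 ug/ml poly(dI-dC); started with 200 nM TAMRA/BHQ-2 forked duplex and 2 mM ATP. Unwinding read as fluorescence (525/598 nm), two reads 2 h apart.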

[24] = Quantitative high throughput screen for delayed death inhibitors of the malarial parasite plastid, 96 hour incubation (AID 488745); further: series mostly up to about 29 µM; nearly all actives have a fitted effect of over 70% in size
Method in brief: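 P. falciparum carrying an integrated firefly luciferase reporter, grown in erythrocytes (2% hematocrit, 0.1% parasitemia final) in RPMI 1640/0.5% Albumax, was exposed to compound for 96 h (two generations) at 37 C, 5% CO2. Luminescence decrease indicated growth inhibition.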

Measured: Potency

Sequence of Glucocorticoid receptor (Homo sapiens) (P04150 whole entry, looked up, the tested form may be a part): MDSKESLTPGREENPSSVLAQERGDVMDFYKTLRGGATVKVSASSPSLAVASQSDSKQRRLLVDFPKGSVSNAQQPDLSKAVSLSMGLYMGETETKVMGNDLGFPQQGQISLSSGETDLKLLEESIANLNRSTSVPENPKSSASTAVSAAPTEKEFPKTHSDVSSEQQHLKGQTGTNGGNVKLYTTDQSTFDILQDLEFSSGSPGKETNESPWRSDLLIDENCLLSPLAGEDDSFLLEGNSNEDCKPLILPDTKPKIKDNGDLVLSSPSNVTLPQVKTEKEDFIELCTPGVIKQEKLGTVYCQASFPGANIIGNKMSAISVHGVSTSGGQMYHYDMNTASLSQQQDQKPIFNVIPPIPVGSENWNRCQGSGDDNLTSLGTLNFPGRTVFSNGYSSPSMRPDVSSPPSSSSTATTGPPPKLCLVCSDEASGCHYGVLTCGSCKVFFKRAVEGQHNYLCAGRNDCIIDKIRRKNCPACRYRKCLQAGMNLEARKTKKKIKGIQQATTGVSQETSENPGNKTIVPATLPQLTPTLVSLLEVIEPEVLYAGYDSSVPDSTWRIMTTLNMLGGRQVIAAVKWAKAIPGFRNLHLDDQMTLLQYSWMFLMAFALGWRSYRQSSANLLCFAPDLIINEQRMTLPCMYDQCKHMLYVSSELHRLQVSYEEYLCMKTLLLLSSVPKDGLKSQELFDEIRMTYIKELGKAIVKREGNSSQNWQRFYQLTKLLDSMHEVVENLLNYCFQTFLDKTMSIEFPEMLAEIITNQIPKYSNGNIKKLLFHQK
Sequence of Cytochrome P450 2C19 (Homo sapiens) (P33261 whole entry, looked up): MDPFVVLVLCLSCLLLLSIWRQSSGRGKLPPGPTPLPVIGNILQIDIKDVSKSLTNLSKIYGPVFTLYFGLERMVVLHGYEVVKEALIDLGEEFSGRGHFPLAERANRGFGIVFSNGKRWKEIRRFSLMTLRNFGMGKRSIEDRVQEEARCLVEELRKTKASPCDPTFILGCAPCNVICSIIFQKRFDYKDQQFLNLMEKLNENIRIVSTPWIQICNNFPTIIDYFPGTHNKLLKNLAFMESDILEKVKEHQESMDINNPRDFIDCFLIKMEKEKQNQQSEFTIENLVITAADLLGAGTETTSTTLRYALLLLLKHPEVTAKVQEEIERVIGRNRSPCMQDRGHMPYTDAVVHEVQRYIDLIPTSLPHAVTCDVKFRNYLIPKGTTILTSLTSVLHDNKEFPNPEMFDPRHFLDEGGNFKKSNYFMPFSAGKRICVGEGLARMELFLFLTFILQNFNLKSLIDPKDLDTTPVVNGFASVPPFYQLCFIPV
Sequence of Cytochrome P450 2D6 (Homo sapiens) (P10635 whole entry, looked up): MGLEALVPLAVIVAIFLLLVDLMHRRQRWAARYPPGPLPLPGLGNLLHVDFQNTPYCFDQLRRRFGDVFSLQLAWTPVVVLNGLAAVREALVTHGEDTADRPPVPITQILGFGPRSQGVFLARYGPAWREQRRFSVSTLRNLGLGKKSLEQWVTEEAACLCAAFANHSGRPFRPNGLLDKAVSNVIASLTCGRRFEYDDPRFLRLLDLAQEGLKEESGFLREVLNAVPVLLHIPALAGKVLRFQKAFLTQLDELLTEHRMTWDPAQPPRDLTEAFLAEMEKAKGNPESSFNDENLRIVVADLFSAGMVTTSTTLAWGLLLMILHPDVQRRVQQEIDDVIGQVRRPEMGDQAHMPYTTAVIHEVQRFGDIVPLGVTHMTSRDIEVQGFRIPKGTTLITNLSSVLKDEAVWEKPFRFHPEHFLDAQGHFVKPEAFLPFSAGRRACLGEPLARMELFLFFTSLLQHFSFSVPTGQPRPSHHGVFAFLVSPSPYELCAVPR
Sequence of DNA repair nuclease/redox regulator APEX1 (Homo sapiens) (P27695 whole entry, looked up): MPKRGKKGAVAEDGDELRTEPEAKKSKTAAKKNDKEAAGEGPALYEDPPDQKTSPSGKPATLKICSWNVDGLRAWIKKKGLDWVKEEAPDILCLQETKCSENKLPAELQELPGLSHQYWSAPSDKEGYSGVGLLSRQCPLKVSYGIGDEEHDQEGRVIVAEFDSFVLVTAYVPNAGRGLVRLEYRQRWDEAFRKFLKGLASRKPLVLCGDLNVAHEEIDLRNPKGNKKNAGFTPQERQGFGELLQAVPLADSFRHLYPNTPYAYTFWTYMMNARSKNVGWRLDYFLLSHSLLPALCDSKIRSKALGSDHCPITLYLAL
Sequence of Cytochrome P450 3A4 (Homo sapiens) (P08684 whole entry, looked up): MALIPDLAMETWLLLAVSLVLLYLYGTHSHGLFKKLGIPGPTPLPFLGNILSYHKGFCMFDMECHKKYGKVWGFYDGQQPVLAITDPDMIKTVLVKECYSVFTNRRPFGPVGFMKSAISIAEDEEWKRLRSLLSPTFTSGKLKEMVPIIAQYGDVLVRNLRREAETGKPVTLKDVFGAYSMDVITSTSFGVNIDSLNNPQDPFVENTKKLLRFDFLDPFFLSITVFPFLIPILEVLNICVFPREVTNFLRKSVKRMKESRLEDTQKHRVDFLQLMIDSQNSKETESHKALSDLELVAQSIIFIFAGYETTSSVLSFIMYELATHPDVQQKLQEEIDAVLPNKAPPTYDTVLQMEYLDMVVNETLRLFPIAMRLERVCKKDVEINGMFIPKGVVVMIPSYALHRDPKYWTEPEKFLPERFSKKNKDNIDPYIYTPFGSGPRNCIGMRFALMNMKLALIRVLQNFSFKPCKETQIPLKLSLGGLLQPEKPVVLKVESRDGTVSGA
Sequence of Pyruvate kinase (Leishmania mexicana) (Q27686 2-499 E452W): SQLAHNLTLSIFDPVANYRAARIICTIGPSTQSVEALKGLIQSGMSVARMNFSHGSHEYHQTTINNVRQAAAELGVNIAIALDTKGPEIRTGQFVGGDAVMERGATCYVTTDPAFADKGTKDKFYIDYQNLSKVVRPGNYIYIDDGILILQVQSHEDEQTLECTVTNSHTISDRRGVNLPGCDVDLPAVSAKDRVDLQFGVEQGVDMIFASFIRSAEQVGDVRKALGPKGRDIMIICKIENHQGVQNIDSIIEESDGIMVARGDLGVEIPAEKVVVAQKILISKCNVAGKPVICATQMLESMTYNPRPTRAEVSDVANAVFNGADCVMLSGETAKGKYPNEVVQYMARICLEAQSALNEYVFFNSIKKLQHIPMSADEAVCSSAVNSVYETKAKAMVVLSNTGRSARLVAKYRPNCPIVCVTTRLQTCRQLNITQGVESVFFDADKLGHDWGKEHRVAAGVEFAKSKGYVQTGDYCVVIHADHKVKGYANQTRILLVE
Sequence of Alpha-galactosidase A (Homo sapiens) (P06280 whole entry, looked up): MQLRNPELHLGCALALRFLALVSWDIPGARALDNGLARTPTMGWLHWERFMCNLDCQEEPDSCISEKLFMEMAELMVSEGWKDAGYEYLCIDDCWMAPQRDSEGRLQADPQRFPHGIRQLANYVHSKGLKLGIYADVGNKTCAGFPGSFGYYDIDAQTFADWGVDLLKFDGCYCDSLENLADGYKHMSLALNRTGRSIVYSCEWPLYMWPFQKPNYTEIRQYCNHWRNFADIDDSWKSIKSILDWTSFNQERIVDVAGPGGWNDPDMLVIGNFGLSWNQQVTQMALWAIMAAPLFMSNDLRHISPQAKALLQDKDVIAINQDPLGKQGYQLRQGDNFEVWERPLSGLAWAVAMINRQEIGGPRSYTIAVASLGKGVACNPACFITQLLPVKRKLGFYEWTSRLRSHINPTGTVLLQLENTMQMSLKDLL
Sequence of Pyruvate kinase PKM (Homo sapiens) (P14618 whole entry, looked up): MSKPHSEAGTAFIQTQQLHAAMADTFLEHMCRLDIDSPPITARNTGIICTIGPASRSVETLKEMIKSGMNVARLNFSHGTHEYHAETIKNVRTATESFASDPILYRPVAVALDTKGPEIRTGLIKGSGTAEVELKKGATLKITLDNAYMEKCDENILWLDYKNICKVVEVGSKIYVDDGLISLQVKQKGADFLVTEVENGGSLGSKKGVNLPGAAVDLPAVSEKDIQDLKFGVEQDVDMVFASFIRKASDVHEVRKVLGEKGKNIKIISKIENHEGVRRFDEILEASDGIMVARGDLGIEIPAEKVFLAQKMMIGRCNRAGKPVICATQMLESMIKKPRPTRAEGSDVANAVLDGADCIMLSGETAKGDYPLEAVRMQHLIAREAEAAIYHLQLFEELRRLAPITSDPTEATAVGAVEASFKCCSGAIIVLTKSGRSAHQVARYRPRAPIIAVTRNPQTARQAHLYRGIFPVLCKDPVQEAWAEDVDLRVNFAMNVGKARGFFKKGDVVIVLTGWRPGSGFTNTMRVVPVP
Sequence of ATP-dependent DNA helicase Q1 (Homo sapiens) (P46063 whole entry, looked up): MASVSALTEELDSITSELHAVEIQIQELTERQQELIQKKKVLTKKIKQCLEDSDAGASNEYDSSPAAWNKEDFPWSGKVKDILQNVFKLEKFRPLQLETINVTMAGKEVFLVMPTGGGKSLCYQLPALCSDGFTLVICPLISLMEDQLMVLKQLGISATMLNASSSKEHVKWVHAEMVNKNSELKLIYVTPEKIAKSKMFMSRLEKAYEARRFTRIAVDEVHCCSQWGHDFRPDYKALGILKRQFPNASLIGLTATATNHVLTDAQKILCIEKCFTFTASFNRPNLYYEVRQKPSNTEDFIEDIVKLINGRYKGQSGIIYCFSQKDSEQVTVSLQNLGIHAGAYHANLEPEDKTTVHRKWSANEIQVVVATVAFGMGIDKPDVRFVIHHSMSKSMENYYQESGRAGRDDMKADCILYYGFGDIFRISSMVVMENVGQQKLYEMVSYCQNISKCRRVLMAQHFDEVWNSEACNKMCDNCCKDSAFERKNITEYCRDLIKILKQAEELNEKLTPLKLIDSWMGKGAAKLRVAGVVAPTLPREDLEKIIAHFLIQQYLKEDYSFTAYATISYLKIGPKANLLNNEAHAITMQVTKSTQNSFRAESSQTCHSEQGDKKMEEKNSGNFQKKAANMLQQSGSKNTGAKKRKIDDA

CN(CCOc1ccc(C[C@H](Nc2ccccc2C(=O)c2ccccc2)C(=O)O)cc1)c1ccccn1
active: [19] 8.91 µM | [21] 8.91 µM
inactive and 31.6 nM (active): [8]
inactive: [1] | [2] > 46 µM | [3] > 46 µM | [4] | [5] | [6] | [7] | [10] | [11] | [12] | [13] | [14] | [15] | [16] | [17] | [18] | [20] | [22] | [23] | [24]
inactive and 3.98 µM (active): [9]
